Results on 35 molecules are retold here after PubChem BioAssay (EPA / NIEHS).

Several values for one entry are separate records, joined by “and”; a condition that tells them apart may be missing. Equal values may be shown once. Records with an inconclusive call do not appear. Activity calls are given as the source filed them. The calls were made as follows: active = hit-call score of the fitted dose curve at least 0.9, where 1 is the maximum; inconclusive = response in the unintended direction; inactive = score below 0.9.

Read-out in one test: xenobiotic metabolism (CYP1A2), CYP1A2 (gene 1544)
Briefly: CLD_CYP1A2_6hr: CellzDirect (CLD) Gene Expression Assay for xenobiotic metabolism (CYP1A2) at 6 hours (AID 2283663).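 As to AC50: potency is for induction meaning a rise in mRNA above DMSO.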 The method in brief: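 mRNA levels quantified by quantitative nuclease protection assay with chemiluminescence, 6 h after dosing human primary hepatocyte cultures (two donors) across several concentrations, vehicle 0.2% DMSO. Induction fitted upward versus DMSO; phase-contrast cytotoxicity annotated.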
Take `CCOc1cc(C(C)(C)C)ccc1C1COC(c2c(F)cccc2F)=N1` (centres undefined): the result was inactive.

The term AC50 denotes the concentration at which the activity in the assay is half-maximal. Regarding `Nc1c(Cl)c(Cl)nc(C(=O)O)c1Cl`, the AC50 is 33 µM (active). Consider `O=C(Nc1ccccc1-c1ccc(Cl)cc1)c1cccnc1Cl`, for which the AC50 is 2.34 µM (active). Turning to `CCCCC(O)(Cn1cncn1)c1ccc(Cl)cc1Cl` (centres undefined), the molecule was classed as inactive.

For the molecule `CCCCOCN(C(=O)CCl)c1c(CC)cccc1CC`, the outcome was inactive. Turning to `COC(=O)NC(=S)Nc1ccccc1NC(=S)NC(=O)OC`, the molecule was called inactive. Take `CNC(=O)Oc1cccc2ccccc12`: the AC50 was 6.08 µM (active). `CCOc1nc(C(Cl)(Cl)Cl)ns1`: the result was inactive. The same measure, in the same setting: to `Cc1cnc(C2=NC(C)(C(C)C)C(=O)N2)c(C(=O)O)c1` (centres undefined) belongs “inactive”; to `C=CCOC(=O)C(C)(C)OC(=O)c1cc(-n2c(=O)cc(C(F)(F)F)n(C)c2=O)ccc1Cl`, “inactive”.

Consider `O=c1n(Cl)c(=O)n(Cl)c(=O)n1Cl`, for which the AC50 is 20 µM (active).

Tested on in a further test: not listed separately
As to the kind of experiment: CCTE_Simmons_CellTiterGLO_HEK293T: Viability Assessment in CCTE's Assays for Thyroperoxidase (TPO) Inhibition, Simmons Lab (AID 2283665).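 As to AC50: cells exposed to compound for 24 h before readout; actives reduce ATP signal below DMSO vehicle meaning cytotoxicity.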 The method in brief: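 ATP depletion measured in HEK293T cells after 24 h dosing (8 concentrations, 5 nM–87.5 uM final; DMSO 0.5%) using CellTiter-Glo luminescence; curves fit for loss of signal against DMSO baseline.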
As to `COP(=S)(OC)SCn1nnc2ccccc2c1=O`, the AC50 is 53.8 µM (active).

Regarding `COC(=O)NC(=S)Nc1ccccc1NC(=S)NC(=O)OC`, the molecule was classed as inactive. Consider `Clc1nc(Cl)nc(Nc2ccccc2Cl)n1`, for which the AC50 was 83.1 µM (active). Still for that read-out and setting: to `CCOc1nc(C(Cl)(Cl)Cl)ns1` belongs 82.9 µM (active) and 70.4 µM (active).

In the case of `Cc1cnc(C2=NC(C)(C(C)C)C(=O)N2)c(C(=O)O)c1` (centres undefined), the call was inactive. Turning to `CCN(CC)c1nc(C)cc(OP(=S)(OC)OC)n1`, the AC50 is 53.8 µM (active). `O=c1n(Cl)c(=O)n(Cl)c(=O)n1Cl`: the outcome was inactive.

Take `OC(c1ccc(Cl)cc1)(c1ccc(Cl)cc1)C(Cl)(Cl)Cl`: the AC50 was 6.74 µM (active). Same read-out and setting: the value for `CC(C)=CC1C(C(=O)OCc2coc(Cc3ccccc3)c2)C1(C)C` (centres undefined) was 32.7 µM (active).

Tested on in another test: not listed separately
As to the kind of experiment: Tanguay_ZF_120hpf_TR_legacy: (Legacy) Oregon State University Tanguay Lab 120 Hour Post-fertilization zebrafish Assay for Touch Response (AID 2283667). The gist of the method: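 Binary touch-response endpoint in larvae at 120 hpf after static waterborne exposure from embryo stage (28°C, 0.64% DMSO vehicle, 5 uM trimethyltin chloride as positive control); embryos dead at 24 or 120 hpf excluded; fitted as gain versus DMSO.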
With `CCOc1cc(C(C)(C)C)ccc1C1COC(c2c(F)cccc2F)=N1` (centres undefined), the call was inactive.

Turning to `Nc1c(Cl)c(Cl)nc(C(=O)O)c1Cl`, the result was inactive. Regarding `O=C(Nc1ccccc1-c1ccc(Cl)cc1)c1cccnc1Cl`, the molecule was called inactive. Same read-out and setting: the value for `COP(=S)(OC)SCn1nnc2ccccc2c1=O` was “inactive”; that for `CCNP(=S)(OC)O/C(C)=C/C(=O)OC(C)C` (centres undefined) was “inactive”. `CCCCC(O)(Cn1cncn1)c1ccc(Cl)cc1Cl` (centres undefined): the result was inactive.

Take `CCCCOCN(C(=O)CCl)c1c(CC)cccc1CC`: the call was inactive. Still for that read-out and setting: to `CO/N=C(/C1=NOCCO1)c1ccccc1Oc1ncnc(Oc2ccccc2Cl)c1F` belongs “inactive”; to `COC(=O)NC(=S)Nc1ccccc1NC(=S)NC(=O)OC`, “inactive”. Still for that read-out and setting: the value for `CNC(=O)Oc1cccc2ccccc12` was “inactive”. Still for that read-out and setting: the value for `COCC(=O)N(c1c(C)cccc1C)C(C)C(=O)OC` (centres undefined) was “inactive”. Consider `Nc1c(Cl)c(F)nc(OCC(=O)O)c1Cl`, for which the molecule was called inactive.

For the molecule `CSC(=O)c1c(C(F)F)nc(C(F)(F)F)c(C(=O)SC)c1CC(C)C`, the outcome was inactive.

Take `Clc1nc(Cl)nc(Nc2ccccc2Cl)n1`: the call was inactive. On to `CCOc1nc(C(Cl)(Cl)Cl)ns1`, for which the molecule was called inactive.

For `CC1(C)CCC(=Cc2ccc(Cl)cc2)C1(O)Cn1cncn1` (centres undefined), the outcome was inactive. On to `CN=C=S`, for which the result was inactive. Same read-out and setting: the value for `CC(C)C1(C)N=C(c2ncccc2C(=O)O)NC1=O` (centres undefined) was “inactive”. The same measure, in the same setting: to `CC(C)N1C(=O)N(c2ccccc2)CSC1=NC(C)(C)C` belongs “inactive”. On the same count and under the same terms, to `CN/C(=N\[N+](=O)[O-])NCc1cnc(Cl)s1` belongs “inactive”; to `Cc1cnc(C2=NC(C)(C(C)C)C(=O)N2)c(C(=O)O)c1` (centres undefined), “inactive”. Regarding `CCN(CC)c1nc(C)cc(OP(=S)(OC)OC)n1`, the molecule was classed as inactive. As to `CC(C)Nc1nc(Cl)nc(NC(C)C)n1`, the outcome was inactive. Still for that read-out and setting: the value for `CCOC(=O)C(C)OC(=O)c1cc(Oc2ccc(C(F)(F)F)cc2Cl)ccc1[N+](=O)[O-]` (centres undefined) was “inactive”; that for `COC(=O)N(C(=O)N1CO[C@@]2(C(=O)OC)Cc3cc(Cl)ccc3C2=N1)c1ccc(OC(F)(F)F)cc1` was “inactive”. On the same count and under the same terms, the value for `O=c1n(Cl)c(=O)n(Cl)c(=O)n1Cl` was “inactive”; that for `Cc1ccc(N=CN(C)C=Nc2ccc(C)cc2C)c(C)c1` was “inactive”. The same measure, in the same setting: to `OC(c1ccc(Cl)cc1)(c1ccc(Cl)cc1)C(Cl)(Cl)Cl` belongs “inactive”. Regarding `CC(C)=CC1C(C(=O)OCc2coc(Cc3ccccc3)c2)C1(C)C` (centres undefined), the result was inactive. Same read-out and setting: the value for `C=C(C)CN(CC)c1c([N+](=O)[O-])cc(C(F)(F)F)cc1[N+](=O)[O-]` was “inactive”; that for `O=C(O)c1c(Cl)ccc2cc(Cl)cnc12` was “inactive”.

With `CC(C)N1C(=O)c2ccccc2NS1(=O)=O`, the molecule was called inactive. The same measure, in the same setting: to `CCNC(=O)NC(=O)C(C#N)=NOC` belongs “inactive”. The same measure, in the same setting: the value for `COC(=O)NS(=O)(=O)c1ccc(N)cc1` was “inactive”.
